Rows were chosen to be rich in hits. Some 6.6% of all compounds tested hit in one or more screens of this group.
GDH-TPI inh = counter-screen for M. tuberculosis FBA inhibitors: GDH-TPI coupled enzymes; GDH-TPI coupled enzyme counterscreen, NADH absorbance; inhibition, % at 4.8 µM; 360,000 compounds, 1.2% hits; AID 588335; in the data active = inhibition above about 30%;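 also: 0% = DMSO wells and 100% = wells lacking the enzyme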
Anthrax LF inh2 = inhibitors of Bacillus anthracis lethal factor protease | multiplex microsphere protease cleavage assay, LF | inhibition, % at 10 µM | 360,000 compounds, 0.12% hits | AID 588501; also: plate controls were buffer without enzyme for full effect and enzyme alone for no effect
Target sequence (P15917 whole entry, looked up): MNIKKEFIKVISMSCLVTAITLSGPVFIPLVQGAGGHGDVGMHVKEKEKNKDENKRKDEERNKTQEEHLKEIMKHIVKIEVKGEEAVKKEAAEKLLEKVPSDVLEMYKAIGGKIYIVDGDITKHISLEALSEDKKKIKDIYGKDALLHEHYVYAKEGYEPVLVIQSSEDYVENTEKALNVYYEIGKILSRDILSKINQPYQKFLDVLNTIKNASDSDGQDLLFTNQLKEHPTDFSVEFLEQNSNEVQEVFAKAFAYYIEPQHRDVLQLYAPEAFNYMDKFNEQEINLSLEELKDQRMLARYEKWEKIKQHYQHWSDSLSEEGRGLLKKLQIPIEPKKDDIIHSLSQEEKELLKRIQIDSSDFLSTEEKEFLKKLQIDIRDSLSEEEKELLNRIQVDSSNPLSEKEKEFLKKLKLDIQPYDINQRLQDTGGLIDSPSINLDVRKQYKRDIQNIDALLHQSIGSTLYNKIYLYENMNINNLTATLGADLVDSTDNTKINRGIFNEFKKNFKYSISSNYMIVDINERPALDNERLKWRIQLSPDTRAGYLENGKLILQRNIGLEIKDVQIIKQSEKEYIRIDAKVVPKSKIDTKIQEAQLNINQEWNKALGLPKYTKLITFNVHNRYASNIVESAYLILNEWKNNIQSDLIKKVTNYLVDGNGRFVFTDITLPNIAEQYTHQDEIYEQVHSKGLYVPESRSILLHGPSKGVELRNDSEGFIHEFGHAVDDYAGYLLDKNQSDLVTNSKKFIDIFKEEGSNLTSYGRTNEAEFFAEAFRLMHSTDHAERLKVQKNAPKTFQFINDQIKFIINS
BoNT-A LC inh2 = inhibitors of Botulinum neurotoxin A light chain protease; multiplex microsphere protease substrate cleavage, flow cytometry; inhibition, % at 10 µM; 360,000 compounds, 0.17% hits; also: plate controls were buffer without enzyme for full effect and enzyme alone for no effect
FBA Mtb inh = inhibitors of M. tuberculosis fructose-bisphosphate aldolase. P9WQA3. purified M. tuberculosis FBA, fluorescence read-out. inhibition, % at 1 µM. 360,000 compounds, 2.3% hits; in the data active = inhibition above about 27%;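 also: 0% = vehicle and 100% = reference inhibitor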
BoNT-F LC inh = inhibitors of Botulinum neurotoxin F light chain protease; Multiplex microsphere protease cleavage assay, flow cytometry; inhibition, % at 10 µM; 360,000 compounds, 0.22% hits; AID 588497; in the data active = inhibition above about 35%, passing the limit was not always enough; inconclusive = no clear call, values can overlap the other calls; also: plate controls were buffer without enzyme for full effect and enzyme alone for no effect
Bead autofluor = flagged as autofluorescent in microsphere protease counterscreen; 360,000 compounds, 3.1% hits; AID 624483; compound autofluorescence counterscreen, microsphere flow cytometry; active compounds read high; fluorescence intensity (test concentration not listed); in the data active = fluorescence intensity above about 16000; inconclusive = no clear call, values can overlap the other calls
Active calls of the source: *. Rule as the data show it, unless noted: active = inhibition above about 30%; inconclusive = no clear call, values can overlap the other calls; inactive = below that.

Cc1cccc(NC(=O)C2(c3cccs3)CCOCC2)n1 was read as GDH-TPI inh 6, Anthrax LF inh2 -3, BoNT-A LC inh2 -1, FBA Mtb inh 0, BoNT-F LC inh -9 and Bead autofluor 2001.
`Nc1c(NC2CCCCC2)c2ccccc2oc1=O` gave GDH-TPI inh 13, Anthrax LF inh2 -1, BoNT-A LC inh2 3, FBA Mtb inh 0, BoNT-F LC inh 2 and Bead autofluor 22176*.
Screening O=c1[nH]cccc1-c1nc2ccccc2n1Cc1ccccc1F returned GDH-TPI inh 5, Anthrax LF inh2 0, BoNT-A LC inh2 2, FBA Mtb inh 122*, BoNT-F LC inh -9 and Bead autofluor 3755.
For COc1ccc(-c2noc(CCC(=O)NCc3cccnc3)n2)cc1 the results were GDH-TPI inh -11, Anthrax LF inh2 1, BoNT-A LC inh2 -1, FBA Mtb inh 8, BoNT-F LC inh -4 and Bead autofluor 23172*.
`N=c1c(S(=O)(=O)c2ccc(Br)cc2)cc2c(=O)n3ccccc3nc2n1Cc1ccccc1` gave GDH-TPI inh 6, Anthrax LF inh2 7, BoNT-A LC inh2 4, FBA Mtb inh 1, BoNT-F LC inh 3 and Bead autofluor 6322.
Screening Cc1ccnc(NC(=O)c2cc(-n3cnnc3)ccc2Cl)c1 returned GDH-TPI inh 12, Anthrax LF inh2 2, BoNT-A LC inh2 inconclusive, FBA Mtb inh 0, BoNT-F LC inh 0 and Bead autofluor 22908*.
`O=c1c2ccccc2nc(-c2ccccc2)n1-c1cccc(O)c1` gave GDH-TPI inh 5, Anthrax LF inh2 -8, BoNT-A LC inh2 1, FBA Mtb inh -1, BoNT-F LC inh 5 and Bead autofluor 3943.
For CCOc1ccc(CCNC(=O)CCCN2C(=O)c3ccccc3C2=O)cc1OCC the results were GDH-TPI inh -12, Anthrax LF inh2 -1, BoNT-A LC inh2 inconclusive, FBA Mtb inh 0, BoNT-F LC inh 2 and Bead autofluor 21585*.
Screening Cc1cc(C)nc(NC(=O)c2ccc(Cl)cc2Cl)n1 returned GDH-TPI inh -5, Anthrax LF inh2 2, BoNT-A LC inh2 -1, FBA Mtb inh 2, BoNT-F LC inh -13 and Bead autofluor 4605.
Cc1ccc(Oc2coc3cc(OC(=O)c4cccs4)ccc3c2=O)cc1 was read as GDH-TPI inh -3, Anthrax LF inh2 -2, BoNT-A LC inh2 1, FBA Mtb inh 10, BoNT-F LC inh -4 and Bead autofluor 16461*.
C/C(=N\NC(=O)c1c(Cl)cnn1C)c1ccc(NC(=O)c2ccc(Br)o2)cc1 was read as GDH-TPI inh 18, Anthrax LF inh2 0, BoNT-A LC inh2 -2, FBA Mtb inh -3, BoNT-F LC inh -7 and Bead autofluor 5724.
`O=C(CN1CCCC1)Nc1ccccc1Sc1ccc(Cl)cc1` gave GDH-TPI inh 5, Anthrax LF inh2 -2, BoNT-A LC inh2 0, FBA Mtb inh 1, BoNT-F LC inh -3 and Bead autofluor 3314.
Screening Cc1nn(-c2ccccc2)c2sc(C(=O)NNC(=O)COc3ccccc3)cc12 returned GDH-TPI inh 17, Anthrax LF inh2 -5, BoNT-A LC inh2 inconclusive, FBA Mtb inh 4, BoNT-F LC inh 1 and Bead autofluor 22047*.
`Cc1oc(-c2ccccc2Cl)nc1CN1CCCN(C(=O)c2ccco2)CC1` gave GDH-TPI inh 1, Anthrax LF inh2 0, BoNT-A LC inh2 0, FBA Mtb inh 2, BoNT-F LC inh -5 and Bead autofluor 2763.
Screening N=C1SCC(=O)N1c1ncc(Cc2ccc(F)cc2)s1 returned GDH-TPI inh 31*, Anthrax LF inh2 -4, BoNT-A LC inh2 -2, FBA Mtb inh 1, BoNT-F LC inh 2 and Bead autofluor 4588.
Screening CCC(C)NC(=O)c1cn(-c2cccc(OC)c2)c(=O)c2ccccc12 (stereo not drawn) returned GDH-TPI inh 10, Anthrax LF inh2 20, BoNT-A LC inh2 3, FBA Mtb inh 2, BoNT-F LC inh 22 and Bead autofluor 3624.
`C=CCn1c(N)c(C(=O)OC(C)CC)c2nc3ccccc3nc21` (stereo not drawn) gave GDH-TPI inh 20, Anthrax LF inh2 -3, BoNT-A LC inh2 1, FBA Mtb inh 167*, BoNT-F LC inh -1 and Bead autofluor 2576.
Screening CCCc1[nH]c(=O)c(C#N)c2c1CCCC2 returned GDH-TPI inh 30, Anthrax LF inh2 -3, BoNT-A LC inh2 0, FBA Mtb inh 10, BoNT-F LC inh 3 and Bead autofluor 10619.
Screening CCOC(=O)C1(C(=O)OCC)NC(=O)CC1CC(C)C (stereo not drawn) returned GDH-TPI inh -4, Anthrax LF inh2 8, BoNT-A LC inh2 0, FBA Mtb inh 4, BoNT-F LC inh -2 and Bead autofluor 3364.
`O=[N+]([O-])c1ccc(N2CCSCC2)cc1` gave GDH-TPI inh 71*, Anthrax LF inh2 -7, BoNT-A LC inh2 1, FBA Mtb inh -12, BoNT-F LC inh 2 and Bead autofluor 3504.
`CC(=O)Nc1cccc(C(=O)N2CCN(S(=O)(=O)c3ccc(C4CCCCC4)cc3)CC2)c1` gave GDH-TPI inh -2, Anthrax LF inh2 0, BoNT-A LC inh2 2, FBA Mtb inh 2, BoNT-F LC inh 6 and Bead autofluor inconclusive.
Cc1ccccc1NC(=O)Cn1c(=O)n(-c2ccc(CC(=O)NCC3CCCO3)cc2)c(=O)c2ccccc21 (stereo not drawn) was read as GDH-TPI inh -1, Anthrax LF inh2 -1, BoNT-A LC inh2 -1, FBA Mtb inh 3, BoNT-F LC inh -9 and Bead autofluor 4580.
COCCNC(=O)C1(C)CCN(C(=O)c2ccc3sccc3c2)C1 (stereo not drawn) was read as GDH-TPI inh 4, Anthrax LF inh2 -2, BoNT-A LC inh2 0, FBA Mtb inh 0, BoNT-F LC inh 1 and Bead autofluor 2882.
For O=C(CNC(=O)c1ccc(S(=O)(=O)N2CCCC2)cc1)N/N=C/c1ccco1 the results were GDH-TPI inh 12, Anthrax LF inh2 2, BoNT-A LC inh2 0, FBA Mtb inh 0, BoNT-F LC inh -2 and Bead autofluor 1965.
For CN(C)/C=C/C(=O)c1nnn(C2CCCCC2)c1NC1CCCCC1 the results were GDH-TPI inh 39*, Anthrax LF inh2 1, BoNT-A LC inh2 2, FBA Mtb inh -1, BoNT-F LC inh 8 and Bead autofluor 7392.
`Cc1ccc(NC(=O)COc2ccccc2CNC(C)(C)CC(C)(C)C)cc1` gave GDH-TPI inh -2, Anthrax LF inh2 -16, BoNT-A LC inh2 -2, FBA Mtb inh 2, BoNT-F LC inh -2 and Bead autofluor 16482*.
Screening CCCc1cc(=O)oc2cc(OC(C)C(=O)NCC3CCC(C(=O)O)CC3)ccc12 (stereo not drawn) returned GDH-TPI inh 7, Anthrax LF inh2 -3, BoNT-A LC inh2 0, FBA Mtb inh 20, BoNT-F LC inh -4 and Bead autofluor 5187.
For Cc1ccc(-n2ncc3c(N4CCC(C(N)=O)CC4)ncnc32)c(C)c1 the results were GDH-TPI inh 4, Anthrax LF inh2 2, BoNT-A LC inh2 0, FBA Mtb inh 2, BoNT-F LC inh 0 and Bead autofluor 23419*.

Source: PubChem BioAssay
